Hit rate of the full screen: of about 360,000 compounds, about 1,100 (0.31%) were called active. This excerpt belongs to a sample that is enriched for actives. A number with no mark means an inactive call. Rule as the data show it: active = activation above about 7.5%; inactive = the rest.
tested on: Methionine sulfoxide reductase A (Bos taurus); test: activation of methionine sulfoxide reductase A – biochemical, absorbance, bovine, HTS, primary screen (AID 602163); details: purified bovine MsrA, absorbance read-out; at 10.6 µM; hits give high values;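 also: 0% = vehicle and 100% = reference activator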

Point of comparison: `COc1ccc([C@H]2CC(=O)C=C(/C=C/c3ccc(Cl)cc3)C2)cc1`, activation -1.21%. Against it:
- CC(=O)NC(Cc1c[nH]c2ccccc12)C(=O)NCCc1ccccc1 (configuration not stated) — lower, -3.82%
- O=C(N[C@@H](Cc1c[nH]c2ccccc12)C(=O)O)OCC1c2ccccc2-c2ccccc21 — higher, 0.63%
- NS(=O)(=O)c1cccc(NC(=O)CC23CC4CC(CC(Br)(C4)C2)C3)c1 — lower, -2.66%
- C#CCO[C@@H]1C[C@H](n2cnc3c(=O)[nH]c(NC(=O)C(C)C)nc32)O[C@@H]1CO — higher, -0.46%
- COc1cc(NC(=O)c2ccccc2)c(OC)cc1NC(=O)Cc1ccccc1 — higher, 0.53%
- C/C(=N\NC(=O)c1ccc(C)cc1)C1C(=O)c2ccccc2C1=O — lower, -5.75%
- O=C(CSCc1c(Cl)cccc1Cl)NN1C(=O)c2ccccc2C1=O — lower, -2.13%
- O=C(COC(=O)Cc1ccc(Br)cc1)Nc1ccc(N2CCOCC2)cc1 — higher, -1.14%
- Cn1c(SCC(=O)N2CCCC2)nnc1-c1cccs1 — higher, -0.73%
- O=C(CSc1ncccn1)N1CCCC1 — lower, -3.29%
- CCCCn1c(N)c(N(CC(C)C)C(=O)CSc2ccc([N+](=O)[O-])cc2)c(=O)[nH]c1=O — lower, -3.75%
- COc1ccc([C@H]2CC(=O)C=C(c3ccc(C)cc3)C2)cc1 — lower, -3.05%
- O=C(Nc1cccn(Cc2c(Cl)cccc2Cl)c1=O)c1ccc(Cl)cc1 — higher, 2.68%
- CC(Sc1nnc(CNC(=O)c2ccccc2F)n1C)C(=O)Nc1nccs1 (configuration not stated) — higher, 0.09%
- O=C(O)c1ccccc1-c1ccccc1C(=O)Nc1ccccc1Br — lower, -10.3%
- O=C(O)c1ccccc1-c1ccccc1C(=O)Nc1nccs1 — lower, -2.03%
- O=C(O)c1ccccc1-c1ccccc1C(=O)NCCc1ccccc1 — lower, -13.5%
- O=C(Nc1ccccc1F)c1ccccc1-c1ccccc1 — lower, -1.97%
- N#Cc1ccc(OCCN2C(=O)NC3(CCSC3)C2=O)cc1 (configuration not stated) — higher, -0.26%
- CCOC(=O)c1cc(-c2ccccc2C)n(Cc2cc(C)no2)n1 — lower, -2.88%
- COc1ccccc1CNC(=O)C1CCN(S(=O)(=O)c2ccc3c(c2)OCCO3)CC1 — lower, -2.2%
- Cc1ccc(S(=O)(=O)N(CC(=O)NN=C2CCN(C)CC2)c2ccc(F)cc2)cc1 — lower, -2.23%
- CCOC(=O)c1cc(-c2sc(NC(=O)c3ccccc3)nc2C)n(CCO)n1 — lower, -3.15%
- Cc1nc(NNC(=O)c2ccccc2)cc(-c2ccccc2)n1 — higher, 1.76%
- CCN(CC)S(=O)(=O)c1ccc(OC(C)C)c(N)c1 — lower, -3.46%
- CN1C(=O)c2ccccc2C(C(=O)NCCCN2CCCC2)C1c1c[nH]c2ccccc12 (configuration not stated) — higher, -1.12%
- Cc1ccc(SCC(=O)c2cc(C)c(OC(=S)N(C)C)c(C)c2)cc1 — higher, 1.83%
- COc1ccc(CCNC(=O)CN2CCC(n3nnc4cc(F)ccc43)CC2)cc1OC — lower, -2.2%
- Cc1ccc2c(CC(=O)NCc3cccs3)coc2c1 — lower, -2.6%
- COc1cc(C(=O)OCCCN2CCOCC2)cc(OC)c1OC — higher, -0.8%
- COC(=O)c1scc(S(=O)(=O)C(C)(C)C)c1-n1cccc1 — lower, -1.27%
- COc1ccc(S(=O)(=O)N2CCOCC2)cc1NC(=O)Cc1coc2cc(C)ccc12 — lower, -1.58%
- CC(C)c1ccc(Nc2ncccc2C#N)cc1 — higher, -0.47%
- CC1=NNC(=O)C1CCC(=O)N/N=C\c1ccc(Cl)c(Cl)c1 (configuration not stated) — lower, -2.03%
- CC1=NNC(=O)C1CCC(=O)N/N=C\c1cccc(Cl)c1 (configuration not stated) — lower, -5.62%
- CCOc1ccc(CCNC(=O)COC(=O)C2CCN(S(=O)(=O)c3ccccc3)CC2)cc1OCC — lower, -3.79%
- CSC1=NCCN1C(=O)Cc1cccc2ccccc12 — lower, -1.62%
- O=C(NCCOc1ccccc1)N1[C@H]2CC[C@@H]1C=C(c1ccc(F)cc1OCc1ccccc1)C2 — higher, -0.63%
- CCOc1ccc(C(C)=O)cc1COC(=O)CN1C(=O)NC2(CCCC2)C1=O — lower, -2.45%
- O=C(CN1C(=O)NC2(CCCC2)C1=O)OCCOc1ccc(F)cc1 — higher, -0.72%
- N=c1c2c3c(sc2ncn1CCCN1CCOCC1)CCCCC3 — lower, -6.06%
- CCn1c(=S)[nH]c2sc3c(c2c1=O)CCCCC3 — higher, 1.11%
- COc1cc(NC(=O)COC(=O)c2cnc(C)cn2)c(C)cc1[N+](=O)[O-] — lower, -4.41%
- COc1ccc(C(=O)OCC(=O)c2ccc(Cl)s2)c(OC)c1OC — lower, -1.71%
- C[C@H](NC(=O)c1ccccc1Cl)C(=O)OCC(=O)N1CCN(c2ccccc2)CC1 — higher, 1.01%
- COc1ccc(C(=O)OCC(=O)Nc2ccc3[nH]c(=O)[nH]c3c2)c(OC)c1OC — higher, 1.62%
- COc1ccc(C(=O)OCC(=O)c2ccc(C)c(S(=O)(=O)N3CCOCC3)c2)cc1OC — lower, -4.43%
- COc1cccc(/C=C/C(=O)OCC(=O)N2CCN(c3ccccc3)CC2)c1 — higher, -1.19%
- CCOC(=O)C1CCN(C(=O)C2CCN(S(=O)(=O)c3c(C)noc3C)CC2)CC1 — higher, -0.14%
- O=C1[C@@H]2C(Cc3ccc(O)cc3)NC3(C(=O)Nc4ccc(F)cc43)[C@@H]2C(=O)N1c1ccc(F)cc1 (some centres not stated) — lower, -1.38%
- COc1ccc([C@H]2N[C@]3(CCCN(CC4CCCCC4)C3=O)[C@H]3C(=O)N(C)C(=O)[C@@H]23)cc1 — lower, -4.49%
- CCOc1ccccc1NC(=O)C1CCCN(C(=O)Nc2ccccc2)C1 (configuration not stated) — lower, -2.87%
- Nn1c(SCC(=O)Nc2ccc3c(c2)CCC3)nnc1C1CC1 — higher, 0.99%
- CC1CCc2[nH]c3ccc(C(=O)N(C)CC(=O)Nc4cccc(F)c4)cc3c2C1 (configuration not stated) — higher, -0.36%
- CCCN(CC(=O)Nc1ccccc1C)C(=O)c1cc(=O)[nH]c2ccccc12 — lower, -8.69%
- COCC(=O)Nc1c(I)c(C(=O)NCC(O)CO)c(I)c(C(=O)N(C)CC(O)CO)c1I (configuration not stated) — higher, -1.2%
- NC(=O)NCCCC(=O)O — higher, 5.76%
- COc1ccc(OC)c(NC(=O)COC(=O)Cc2ccsc2)c1 — lower, -3.82%
- S=c1nccc(-c2cc(Cl)sc2Cl)[nH]1 — lower, -10.9%
- CC[C@]1(O)C[C@@H]2CN(CCc3c([nH]c4ccccc34)[C@@](C(=O)OC)(c3cc4c(cc3OC)N(C)[C@H]3[C@@](O)(C(=O)OC)[C@H](OC(C)=O)[C@]5(CC)C=CCN6CC[C@]43[C@@H]65)C2)C1 — higher, -0.23%
- CCOc1ccc2[nH]c(=O)c(CN(CCCO)C(C)=O)cc2c1 — higher, -0.13%
- Nc1ccc2[nH]c(=S)sc2c1 — higher, 0.61%
- Cn1c(CCCOc2ccc(Cl)cc2Cl)n[nH]c1=S — lower, -3.29%
- COC(=O)c1ccc(NC(=O)CSc2nnc(Cc3cccn3C)n2-c2ccc(F)cc2)cc1 — higher, -0.87%
- COc1ccccc1NC(=O)CSc1nnc(Cc2cccn2C)n1-c1ccc(F)cc1 — higher, -0.41%
- CCn1c(C)nc2c1C(=O)c1ccccc1C2=O — higher, 6.51%
- Cc1cc(OC(C)C(=O)Nc2ccc(S(=O)(=O)Nc3onc(C)c3C)cc2)cc(C)c1Cl (configuration not stated) — lower, -4.68%
- O=C(Nc1ccc(S(=O)(=O)Nc2ncccn2)cc1)C12CC3CC(CC(C3)C1)C2 — lower, -5.78%
- COc1cc(C(=O)OCC(=O)NC23CC4CC(CC(C4)C2)C3)cc(OC)c1OC — higher, -1.08%
- COc1ccc(S(=O)(=O)N2CCOCC2)cc1NC(=O)CC1CC2CCC1C2 (configuration not stated) — lower, -3.8%
- CCN(CC(=O)Nc1ccccc1OC)C(=O)Cn1cnc2ccccc2c1=O — lower, -6.89%

In the case of `CC(=O)NC(Cc1c[nH]c2ccccc12)C(=O)O` (configuration not stated), the activation is reported as 9.9% (active).
`O=C(NC1=CC(=O)c2ccccc2C1=O)c1ccccc1` was tested, and the activation was 18.2% (active).
`O=C(CSc1n[nH]c(-c2cccs2)n1)N1CCCCC1` was tested, and the activation was 8.31% (active).
With `COc1ccc([C@H]2CC(=O)C=C(/C=C/c3ccccc3)C2)cc1` the activation was 8.06% (active).
`O=C(O)c1ccccc1-c1ccccc1C(=O)Nc1cccc2ccccc12` was tested, and the activation was 11.4% (active).
In the case of `O=C(O)c1ccccc1NC(=O)c1ccccc1-c1ccccc1C(=O)O`, the activation is reported as 7.87% (active).
In the case of `Cn1sc(NC(=O)c2ccccc2)nc1=O`, the activation is reported as 14.9% (active).
With `NC1=CC(=O)C(=O)c2cccnc21` the activation was 15.2% (active).
`CC1=NNC(=O)C1CCC(=O)N/N=C(\C)c1ccc(Cl)cc1` (configuration not stated) was tested, and the activation was 19.6% (active).
In the case of `Cc1ccc(COC(=O)CN2C(=O)NC3(CCCC3)C2=O)cc1`, the activation is reported as 10.9% (active).
In the case of `S=c1[nH]nc2c3c4c(sc3ncn12)CCCC4`, the activation is reported as 12.9% (active).
With `COc1ccc(C(=O)COC(=O)c2ccc([N+](=O)[O-])s2)cc1OC` the activation was 12.4% (active).
In the case of `O=C(OCC(=O)N1CCN(c2ccccc2)CC1)c1ccc([N+](=O)[O-])s1`, the activation is reported as 8.9% (active).
In the case of `COc1cc(NC(=O)COC(=O)c2ccc([N+](=O)[O-])s2)cc(OC)c1OC`, the activation is reported as 10.6% (active).
In the case of `CCCN(CC(=O)Nc1ccccc1C)C(=O)c1ccc2[nH]c3c(c2c1)CC(C)CC3` (configuration not stated), the activation is reported as 17.2% (active).
For `CC(=O)N(O)CCCCCNC(=O)CCC(=O)N(O)CCCCCNC(=O)CCC(=O)N(O)CCCCCNC(=O)CCC(=O)O`, the activation was 8.82% (active).
`CCOc1ccc2[nH]c(=S)sc2c1` was tested, and the activation was 8.43% (active).
For `Cc1ccc(C)c(NC(=O)CSc2nnc(Cc3cccn3C)n2-c2ccc(F)cc2)c1`, the activation was 9.61% (active).
For `Cc1noc(NS(=O)(=O)c2ccc(NC(=O)C34CCC(CC3)C4)cc2)c1C`, the activation was 7.83% (active).
`CCN(CC(=O)Nc1ccccc1OC)C(=O)CC1CC2CCC1C2` (configuration not stated) was tested, and the activation was 7.82% (active).
